Eight compounds from PubChem BioAssay (NCI) can be followed below.

Common to all, as to experiment: NCI-60 one-dose screen, 48 h (100 = growth as untreated, 0 = no growth, -100 = all killed)
One assay concerns DU-145 prostate. The conditions noted are these: 10 µM unless noted.
Another assay has as its system K-562 leukemia. The settings on record: 10 µM unless noted.
The subject of a further assay is MALME-3M melanoma. The conditions noted are these: 10 µM unless noted.
In a further assay the test system is MDA-MB-231 breast. The settings on record: 10 µM unless noted.
In a further assay the test system is RXF 393 renal. The settings on record: 10 µM unless noted.
For a further assay, the system named is SF-268 CNS. The conditions noted are these: 10 µM unless noted.
The next assay concerns SF-295 CNS. The settings on record: 10 µM unless noted.
In another assay the test system is SF-539 CNS. The conditions noted are these: 10 µM unless noted.
The test system of a further assay is UACC-257 melanoma. The settings on record: 10 µM unless noted.
Another assay deals with M14 melanoma. The settings on record: 10 µM unless noted.
For a further assay, the system named is HCT-15 colon. The settings on record: 10 µM unless noted.
A further assay deals with HT29 colon. The settings on record: 10 µM unless noted.
Another assay concerns SNB-19 CNS. The conditions noted are these: 10 µM unless noted.
The test system of a further assay is U251 CNS. The settings on record: 10 µM unless noted.
In another assay the test system is PC-3 prostate. The settings on record: 10 µM unless noted.
The test system of the next assay is SK-MEL-5 melanoma. The settings on record: 10 µM unless noted.
Another assay relates to UACC-62 melanoma. The settings on record: 10 µM unless noted.
Another assay relates to SK-MEL-28 melanoma. The conditions noted are these: 10 µM unless noted.
The test system of the next assay is LOX IMVI melanoma. The settings on record: 10 µM.
For another assay, the system named is SNB-75 CNS. The settings on record: 10 µM unless noted.

Molecules are shown by their SMILES. The panel holds about 83,000 compounds, 20% with a hit somewhere; the sample as a whole holds those more often.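 The test compound was applied at a single concentration to cells in 96-well plates for 48 hours, and percent growth was recorded.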 Unmarked numbers belong to inactive results. Active and inactive are the calls of the source. The calls were made as follows: active = growth percent below 10; inactive = the rest.

With `COc1ccc2[nH]c(O)c(N=NC(=O)COc3ccc(NC(=O)Nc4ccccc4)cc3)c2c1`, the growth was 72.5% with DU-145 prostate; 46.3% with K-562 leukemia; 13.9% in the assay on MALME-3M melanoma; 12.9% in the assay on MDA-MB-231 breast; 39% in the assay on RXF 393 renal; 41.8% in the assay with SF-268 CNS. In addition, the growth in the assay with SF-295 CNS was 41.7%; with SF-539 CNS, -22.7% (active); in the assay with UACC-257 melanoma, 63.9%; in the assay on M14 melanoma, 41.7%; in the assay on HCT-15 colon, 108%; with HT29 colon it was 52.4%. Also, the growth in the assay with SNB-19 CNS was 14.6%; in the assay on U251 CNS it was -4.75% (active); with PC-3 prostate, 40.5%; with SK-MEL-5 melanoma, 69.7%; with UACC-62 melanoma, 10.1%; with SK-MEL-28 melanoma, 8.57% (active).
In the case of `Nc1nc(C(F)(F)F)cs1`, the growth was 109% in the assay on DU-145 prostate; 99.9% in the assay on K-562 leukemia; 103% in the assay with MALME-3M melanoma; 117% with MDA-MB-231 breast; 112% with RXF 393 renal; 99.3% with SF-268 CNS. Further, the growth in the assay on SF-295 CNS is 103%; in the assay on SF-539 CNS it was 106%; in the assay with UACC-257 melanoma it was 104%; in the assay with M14 melanoma, 108%; in the assay with HCT-15 colon, 104%; in the assay with HT29 colon, 112%. For the same compound, the growth was 105% in the assay with SNB-19 CNS; 103% with U251 CNS; 102% in the assay with PC-3 prostate; 104% in the assay with SK-MEL-5 melanoma; 101% in the assay with UACC-62 melanoma; 110% in the assay on SK-MEL-28 melanoma.
`CN1CCN(/C(=N\c2sc(-c3ccccc3)nc2-c2ccccc2)c2ccccc2)CC1`: the growth in the assay on DU-145 prostate was 92.3%; in the assay on K-562 leukemia, 17.8%; in the assay with MALME-3M melanoma, 77.9%; with MDA-MB-231 breast it was 77.9%; in the assay with RXF 393 renal it was 76.1%; with SF-268 CNS, 91.5%. Besides, the growth with SF-295 CNS is 87.6%; in the assay on SF-539 CNS, 76%; in the assay on UACC-257 melanoma it was 77.4%; in the assay on M14 melanoma, 76.8%; with HCT-15 colon, 16.7%; with HT29 colon it was 9.91% (active). In addition, the growth was 100% with SNB-19 CNS; 86% in the assay on U251 CNS; 56.8% with PC-3 prostate; 75% in the assay with SK-MEL-5 melanoma; 75.7% in the assay with UACC-62 melanoma; 57.7% in the assay with SK-MEL-28 melanoma.
Consider `COc1ccc(/C=C/c2nc3ccccc3c(=O)n2CC(=O)Nc2ccc(Cl)cc2)cc1`, for which the growth in the assay with DU-145 prostate is 65.9%; in the assay on K-562 leukemia, 66.6%; in the assay with MALME-3M melanoma, 76.3%; with MDA-MB-231 breast it was 48.8%; in the assay on RXF 393 renal, 48.5%; with SF-268 CNS it was 61.4%. Besides, the growth in the assay with SF-295 CNS is 53%; in the assay with SF-539 CNS, -13% (active); in the assay on UACC-257 melanoma, 92.3%; with M14 melanoma, 77.8%; in the assay on HCT-15 colon, 75.2%; in the assay with HT29 colon, 38.7%. The growth is 77.4% in the assay with SNB-19 CNS; 10.9% in the assay with U251 CNS; 48.3% in the assay with PC-3 prostate; 89% with SK-MEL-5 melanoma; 73.3% in the assay with UACC-62 melanoma; 36.5% with LOX IMVI melanoma. For the same compound, the growth in the assay with SK-MEL-28 melanoma is 93%.
For `CN(C)c1ccnc(CNCCSC2(c3ccc(C(F)(F)F)cc3)c3ccccc3CCc3ccccc32)c1`, the growth was -3.51% (active) in the assay with DU-145 prostate; -16.3% (active) with K-562 leukemia; -91.8% (active) in the assay with MALME-3M melanoma; -54.6% (active) in the assay with MDA-MB-231 breast; -88.3% (active) in the assay with RXF 393 renal; 14.1% in the assay on SF-268 CNS. Further, the growth is -96.9% (active) in the assay on SF-295 CNS; -97.6% (active) in the assay on SF-539 CNS; -59.8% (active) in the assay with UACC-257 melanoma; -75.6% (active) in the assay on M14 melanoma; -82.8% (active) in the assay on HCT-15 colon; -65.9% (active) in the assay on HT29 colon. Moreover, the growth in the assay on U251 CNS is -94.9% (active); in the assay with PC-3 prostate, -35.3% (active); in the assay with SK-MEL-5 melanoma, -99.6% (active); in the assay with UACC-62 melanoma it was -5.98% (active); with LOX IMVI melanoma, -98.1% (active); in the assay on SK-MEL-28 melanoma, -81.7% (active).
Regarding `Cn1cc(-c2cc3nc(-c4c[nH]c5ccc(Cl)cc45)cc(N)n3n2)c2ccccc21`, the growth with DU-145 prostate was -85.9% (active); in the assay with K-562 leukemia it was 1.64% (active); in the assay with MALME-3M melanoma, -74.4% (active); with MDA-MB-231 breast, -56.2% (active); with RXF 393 renal, -80.1% (active); with SF-268 CNS, -44.9% (active). Besides, the growth in the assay with SF-295 CNS was -82.9% (active); in the assay on SF-539 CNS, -87.9% (active); with UACC-257 melanoma, -84.8% (active); in the assay on M14 melanoma, -89.6% (active); with HCT-15 colon, -86.2% (active); in the assay with SNB-75 CNS, -67.5% (active). Moreover, the growth in the assay with SNB-19 CNS is -72.3% (active); in the assay with U251 CNS it was -83% (active); with PC-3 prostate, -80.9% (active); with SK-MEL-5 melanoma, -84.8% (active); in the assay on UACC-62 melanoma, -70.9% (active); in the assay on LOX IMVI melanoma, -80.7% (active). Also, the growth with SK-MEL-28 melanoma is -97.4% (active).
On to `Cn1cc(-c2nnc(N)nc2-c2c[nH]c3ccc(F)cc23)c2cccnc21`, for which the growth in the assay with DU-145 prostate is 80.2%; in the assay with K-562 leukemia, 15.7%; in the assay on MALME-3M melanoma it was 44.8%; with MDA-MB-231 breast it was 51.6%; with RXF 393 renal, 65.4%; with SF-268 CNS, 61%. Also, the growth in the assay with SF-295 CNS is 25.6%; with SF-539 CNS it was 47.2%; with UACC-257 melanoma, 72.7%; with M14 melanoma, 21.6%; in the assay with HCT-15 colon, 28.5%; with SNB-75 CNS it was 24.4%. Further, the growth is 52.2% in the assay on SNB-19 CNS; 37.3% in the assay on U251 CNS; 63.7% in the assay on PC-3 prostate; 20.9% in the assay on SK-MEL-5 melanoma; 36.9% in the assay on UACC-62 melanoma; 63.2% in the assay on SK-MEL-28 melanoma.
For the compound `C=C1CC[C@@H]2[C@]3(C)COC(c4ccccc4)O[C@@H]3CC[C@@]2(C)[C@@H]1C/C=C1/C(=O)OCC1OC(C)=O` (some centres not stated), the growth was 22.5% with DU-145 prostate; -39.6% (active) in the assay on K-562 leukemia; -54.8% (active) in the assay with MALME-3M melanoma; -83.1% (active) in the assay on MDA-MB-231 breast; -87.7% (active) in the assay on RXF 393 renal; 35.1% in the assay on SF-268 CNS. The growth is -4.5% (active) in the assay on SF-295 CNS; -100% (active) in the assay with SF-539 CNS; -49.6% (active) in the assay on UACC-257 melanoma; -86.9% (active) in the assay on M14 melanoma; -87.3% (active) in the assay with HCT-15 colon; -93.1% (active) with HT29 colon. Besides, the growth with SNB-19 CNS was 55.5%; in the assay on U251 CNS, -89.9% (active); with PC-3 prostate, -41.4% (active); with SK-MEL-5 melanoma it was -45.1% (active); with UACC-62 melanoma, -82.7% (active); with LOX IMVI melanoma, -100% (active). In the assay on SK-MEL-28 melanoma, the growth was -86.9% (active).
